Where “and” joins values, the source holds several entries; their conditions need not be identical. Identical values can stand only once. Results filed as inconclusive are left out. Some structures have more than one record in an assay (separate samples or runs), and their calls can disagree. Calls of active or inactive are those of the source. Rule for the calls, unless noted: active = hit-call score of the fitted dose curve at least 0.9, where 1 is the maximum; inactive = score below 0.9.
Assays:
[1] = target: Myc proto-oncogene protein (Homo sapiens) (UniProt P01106); experiment: ATG_Myc_CIS: Attagene CIS-FACTORIAL HepG2 Assay for human Myelocytomatosis (Myc) Proto-Oncogene Transcription Factor (AID 2282990); details: HepG2, Attagene cis-reporter transcription factor activity; actives raise or lower the signal
How it was run: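 Multiplexed cis-reporter transcription in HepG2 cells after 24 h chemical treatment. Reporter mRNA measured by RT-PCR and capillary electrophoresis fluorescence; activity fitted bidirectionally against DMSO control.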

[2] = ATG_NF_kB_CIS: Attagene CIS-FACTORIAL HepG2 Assay for human Nuclear Factor Kappa B (NF-kB) (AID 2282991); details: HepG2 Attagene cis-factorial NF-kB reporter mRNA; actives raise or lower the signal
How it was run: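 HepG2 cells transiently transfected with multiplexed cis-element reporter units measuring endogenous transcription factor activity; reporter mRNA read 24 h after dosing by RT-PCR, fluorescent labelling, HpaI digestion and capillary electrophoresis. Bidirectional fit against DMSO baseline.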

[3] = ATG_NRF2_ARE_CIS: Attagene CIS-FACTORIAL HepG2 Assay for human Nuclear Factor Erythroid 2 Related Factor 2 (NFR2) response to Antioxidant Response Elements (ARE) (AID 2282992); details: HepG2 Attagene ARE/NRF2 reporter, transcription factor activity; actives raise or lower the signal
How it was run: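 Multiplexed reporter mRNA profiling in HepG2 after a 24 h chemical exposure. Curves fitted in both directions relative to DMSO negative control.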

[4] = ATG_Oct_MLP_CIS: Attagene CIS-FACTORIAL HepG2 Assay for human Octamer-Binding Transcription Factor (Oct) (AID 2282993); details: HepG2 Attagene cis-factorial Oct reporter, mRNA; actives raise or lower the signal
How it was run: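 Readout is reporter transcript level from RT-PCR with fluorescent primer extension and capillary electrophoresis, fitted in both directions against DMSO. Transfected HepG2 reporter units report endogenous factor activity after 24 h dosing.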

[5] = target: human Peroxisome Proliferator-activated Receptor delta (PPARd), PPARD (gene 5467) (UniProt Q03181); experiment: ATG_PPARd_TRANS: Attagene TRANS-FACTORIAL HepG2 Assay for human Peroxisome Proliferator-activated Receptor delta (PPARd) (AID 2283002; active = hit-call score of the fitted dose curve at least 0.9, where 1 is the maximum)
How it was run: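 Multiplexed trans-activation format: HepG2 liver cells expressing exogenous NR-Gal4 chimeras and GAL4-UAS reporters were exposed for 24 h. Reporter mRNA was detected by RT-PCR with capillary electrophoresis fluorescence; activity fitted as gain of signal relative to DMSO.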

[6] = target: Retinoic acid receptor alpha (Homo sapiens) (UniProt P10276); experiment: ATG_RARa_TRANS: Attagene TRANS-FACTORIAL HepG2 Assay for human Retinoic Acid Receptor alpha (RARa) (AID 2283005; active = hit-call score of the fitted dose curve at least 0.9, where 1 is the maximum;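 for AC50: potency for increased reporter signal meaning RARa activation over DMSO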)
How it was run: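 HepG2 cells transiently transfected with multiple reporter units expressing chimeric RARα-GAL4 fusion, with GAL4-UAS-driven reporters. After 24 h compound exposure, reporter mRNA induction quantified by RT-PCR and capillary electrophoresis with fluorescent labeling; gain-of-signal fitted relative to DMSO control.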

[7] = target: Peroxisome proliferator-activated receptor gamma (Homo sapiens) (UniProt P37231); experiment: ATG_PPARg_TRANS: Attagene TRANS-FACTORIAL HepG2 Assay for human Peroxisome Proliferator-activated Receptor-gamma (PPARg) (AID 2283007; active = hit-call score of the fitted dose curve at least 0.9, where 1 is the maximum)
How it was run: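 HepG2 cells transiently transfected with multiplexed GAL4-UAS reporter units and exogenous chimeric NR-Gal4 proteins; reporter mRNA quantified after 24 h compound exposure by RT-PCR, fluorescent labelling, HpaI digestion and capillary electrophoresis; gain-of-signal fitted versus DMSO baseline.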

[8] = target: human RAR-related Orphan Receptor beta (RORb), RORB (gene 6096) (UniProt Q92753); experiment: ATG_RORb_TRANS: Attagene TRANS-FACTORIAL HepG2 Assay for human RAR-related Orphan Receptor beta (RORb) (AID 2283010; active = hit-call score of the fitted dose curve at least 0.9, where 1 is the maximum)
How it was run: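 In this TRANS-format test, human HepG2 cells express chimeric NR-Gal4 fusion proteins driving GAL4-UAS reporters. After 24 h dosing, reporter transcripts are measured by fluorescent RT-PCR/capillary electrophoresis, with DMSO as negative control.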

[9] = target: human RAR-related Orphan Receptor gamma (RORg), RORC (gene 6097) (UniProt P51449); experiment: ATG_RORg_TRANS: Attagene TRANS-FACTORIAL HepG2 Assay for human RAR-related Orphan Receptor gamma (RORg) (AID 2283011; active = hit-call score of the fitted dose curve at least 0.9, where 1 is the maximum)
How it was run: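 HepG2 cells transiently transfected with GAL4-UAS reporter units and chimeric RORg-Gal4 construct; after 24 h chemical exposure, reporter mRNA measured by RT-PCR with fluorescent capillary electrophoresis, gain of signal fitted against DMSO.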

[10] = target: Cellular tumor antigen p53 (Homo sapiens) (UniProt P04637); experiment: ATG_p53_CIS: Attagene CIS-FACTORIAL HepG2 Assay for human p53 Transcription Factor (AID 2282994); details: HepG2 p53 cis-element reporter, Attagene mRNA; actives raise or lower the signal
How it was run: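 Multiplexed reporter mRNA assay in human HepG2 liver cells; cis-regulated units report endogenous factor activity. Values come from bidirectional curve fitting against DMSO negative control after 24 h treatment.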

[11] = target: human Peroxisome Proliferator-activated Receptor alpha (PPARa), PPARA (gene 5465) (UniProt Q07869); experiment: ATG_PPARa_TRANS: Attagene TRANS-FACTORIAL HepG2 Assay for human Peroxisome Proliferator-activated Receptor alpha (PPARa) (AID 2283001; active = hit-call score of the fitted dose curve at least 0.9, where 1 is the maximum)
How it was run: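 HepG2 cells transiently transfected with multiplexed GAL4-UAS reporter units and chimeric NR-Gal4 constructs were dosed for 24 h. Reporter mRNA was measured by RT-PCR with fluorescent labelling and capillary electrophoresis; gain of signal fitted against DMSO.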

[12] = target: Nuclear receptor subfamily 1 group I member 2 (Homo sapiens) (UniProt O75469); experiment: ATG_PXR_TRANS: Attagene TRANS-FACTORIAL HepG2 Assay for human Pregnane X Receptor (PXR) (AID 2283008; active = hit-call score of the fitted dose curve at least 0.9, where 1 is the maximum)
How it was run: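 Measures mRNA induction of a GAL4-UAS-driven reporter in human HepG2 cells transiently expressing PXR fused to Gal4, following 24 h treatment. DMSO served as negative control and baseline.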

[13] = BSK_3C_TissueFactor: BioMAP Diversity Plus: 3C Assay for Tissue Factor Biomarker Activity (AID 2282997); details: BioMAP 3C HUVEC, tissue factor biomarker readout; actives raise or lower the signal
How it was run: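 HUVEC were treated 24 h, then surface tissue factor measured by ELISA and fitted bidirectionally against DMSO. Parallel SRB total-protein staining assessed overt cytotoxicity at the same time point.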

[14] = BSK_3C_uPAR: BioMAP Diversity Plus: 3C Assay for Urokinase-type plasminogen activator receptor (uPAR) Biomarker Activity (AID 2282998); details: BioMAP 3C HUVEC, uPAR biomarker ELISA; actives raise or lower the signal
How it was run: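 Cell-surface uPAR on HUVEC (3C system) read by ELISA at 24 h post-treatment, with DMSO as baseline and fitting in both directions. Parallel cultures stained with SRB to flag overt cytotoxicity.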

[15] = BSK_3C_VCAM1: BioMAP Diversity Plus: 3C Assay for Vascular cell adhesion molecule 1 (VCAM1) Biomarker Activity (AID 2282999); details: BioMAP 3C HUVEC, VCAM1 ELISA, cytokine-stimulated; actives raise or lower the signal
How it was run: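 Human umbilical vein endothelial cells were dosed with compound for 24 h, after which cell-surface VCAM-1 was quantified by ELISA. Bidirectional curve fitting used DMSO as negative control and activity baseline.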

[16] = BSK_4H_Eotaxin3: BioMAP Diversity Plus: 4H Assay for Eotaxin 3 Biomarker Activity (AID 2283000); details: primary human endothelial cells (HUVEC); actives raise or lower the signal
How it was run: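 Eotaxin-3 (CCL26) levels were measured by ELISA in HUVEC primary cultures 24 h post-dosing. Gain or loss of signal was fitted in both directions, with DMSO serving as baseline and negative control.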

[17] = read-out: Intercellular Adhesion Molecule 1 (ICAM1), ICAM1 (gene 3383); experiment: BSK_3C_ICAM1: BioMAP Diversity Plus: 3C Assay for Intercellular Adhesion Molecule 1 (ICAM1) Biomarker Activity (AID 2283003); details: primary human endothelial cells (HUVEC); actives raise or lower the signal
How it was run: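 Human vascular endothelial primary cells, 3C conditions, 24 h treatment. ICAM-1 by ELISA.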

[18] = target: human Retinoic Acid Receptor beta (RARb), RARB (gene 5915) (UniProt P10826); experiment: ATG_RARb_TRANS: Attagene TRANS-FACTORIAL HepG2 Assay for human Retinoic Acid Receptor beta (AID 2283004; active = hit-call score of the fitted dose curve at least 0.9, where 1 is the maximum)
How it was run: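 HepG2 cells were transiently transfected with GAL4-UAS reporter units that report activity of exogenous chimeric NR-Gal4 proteins, then exposed to compound for 24 h. Reporter mRNA was quantified by RT-PCR with capillary electrophoresis fluorescence, as gain of signal over DMSO.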

[19] = BSK_3C_Proliferation: Cell Proliferation Assessment in the BioMAP Diversity Plus: 3C Assay (AID 2283006); details: primary human endothelial cells (HUVEC);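 for AC50: potency may reflect either rise or fall in cell number versus DMSO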
How it was run: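 Proliferation of human vascular endothelial primary cells after 48 h dosing, quantified as SRB-stained protein at 560 nm relative to DMSO.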

[20] = target: human Retinoic Acid Receptor gamma (RARg), RARG (gene 5916) (UniProt P13631); experiment: ATG_RARg_TRANS: Attagene TRANS-FACTORIAL HepG2 Assay for human Retinoic Acid Receptor gamma (RARg) (AID 2283009; active = hit-call score of the fitted dose curve at least 0.9, where 1 is the maximum)
How it was run: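 HepG2, RARg-GAL4 TRANS system, 24 h exposure; reporter mRNA by RT-PCR + CE fluorescence; increase over DMSO.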

Measured: AC50

Sequence of Myc proto-oncogene protein (Homo sapiens) (P01106 whole entry, looked up): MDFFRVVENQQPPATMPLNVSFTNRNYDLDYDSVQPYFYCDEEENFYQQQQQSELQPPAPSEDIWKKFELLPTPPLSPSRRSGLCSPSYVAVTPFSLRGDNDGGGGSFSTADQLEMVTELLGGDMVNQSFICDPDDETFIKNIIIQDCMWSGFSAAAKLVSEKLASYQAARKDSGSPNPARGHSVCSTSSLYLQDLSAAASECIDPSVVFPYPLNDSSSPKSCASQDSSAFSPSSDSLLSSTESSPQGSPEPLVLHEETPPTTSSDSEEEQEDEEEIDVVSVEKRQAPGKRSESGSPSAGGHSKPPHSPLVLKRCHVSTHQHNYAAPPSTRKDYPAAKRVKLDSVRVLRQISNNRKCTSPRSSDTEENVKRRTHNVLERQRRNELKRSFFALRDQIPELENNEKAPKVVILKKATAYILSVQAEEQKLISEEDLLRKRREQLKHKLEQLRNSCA
Sequence of human Peroxisome Proliferator-activated Receptor delta (PPARd), PPARD (gene 5467) (Q03181 whole entry, looked up, the tested form may be a part): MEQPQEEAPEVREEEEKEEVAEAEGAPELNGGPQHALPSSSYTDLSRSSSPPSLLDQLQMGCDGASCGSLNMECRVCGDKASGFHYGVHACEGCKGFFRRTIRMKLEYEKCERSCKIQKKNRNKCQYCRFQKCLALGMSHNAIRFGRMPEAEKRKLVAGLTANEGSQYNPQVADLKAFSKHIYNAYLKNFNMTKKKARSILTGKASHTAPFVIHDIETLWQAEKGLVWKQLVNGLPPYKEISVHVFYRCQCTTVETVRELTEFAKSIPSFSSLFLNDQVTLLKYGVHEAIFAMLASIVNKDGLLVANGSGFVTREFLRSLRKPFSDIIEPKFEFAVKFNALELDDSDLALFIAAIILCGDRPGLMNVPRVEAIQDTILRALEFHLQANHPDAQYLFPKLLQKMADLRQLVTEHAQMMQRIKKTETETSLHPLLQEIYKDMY
Sequence of Cellular tumor antigen p53 (Homo sapiens) (P04637 whole entry, looked up): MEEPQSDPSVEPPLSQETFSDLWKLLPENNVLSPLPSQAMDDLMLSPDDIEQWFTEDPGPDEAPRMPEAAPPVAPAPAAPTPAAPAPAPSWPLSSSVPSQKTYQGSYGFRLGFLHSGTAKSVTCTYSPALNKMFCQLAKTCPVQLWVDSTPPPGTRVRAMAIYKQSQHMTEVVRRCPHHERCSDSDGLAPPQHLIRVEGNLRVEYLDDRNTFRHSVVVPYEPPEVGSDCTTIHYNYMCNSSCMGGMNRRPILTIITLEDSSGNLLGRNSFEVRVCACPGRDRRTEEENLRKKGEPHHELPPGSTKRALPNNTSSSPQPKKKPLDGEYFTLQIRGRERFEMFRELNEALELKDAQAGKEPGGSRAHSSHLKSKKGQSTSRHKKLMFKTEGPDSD
Sequence of human RAR-related Orphan Receptor gamma (RORg), RORC (gene 6097) (P51449 whole entry, looked up, the tested form may be a part): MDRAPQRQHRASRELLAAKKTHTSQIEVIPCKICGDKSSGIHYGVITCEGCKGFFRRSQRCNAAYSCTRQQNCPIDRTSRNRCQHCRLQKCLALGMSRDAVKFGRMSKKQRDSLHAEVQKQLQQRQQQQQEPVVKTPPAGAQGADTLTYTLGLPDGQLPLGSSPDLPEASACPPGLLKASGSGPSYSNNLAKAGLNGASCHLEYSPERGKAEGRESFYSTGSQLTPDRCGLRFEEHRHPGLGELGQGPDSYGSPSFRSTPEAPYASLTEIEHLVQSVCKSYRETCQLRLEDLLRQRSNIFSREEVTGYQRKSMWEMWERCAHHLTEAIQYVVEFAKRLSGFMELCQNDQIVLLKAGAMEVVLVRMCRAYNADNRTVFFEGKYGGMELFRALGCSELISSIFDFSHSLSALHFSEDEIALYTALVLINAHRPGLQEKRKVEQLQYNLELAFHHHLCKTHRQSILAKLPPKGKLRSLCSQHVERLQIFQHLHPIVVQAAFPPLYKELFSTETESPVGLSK
Sequence of human RAR-related Orphan Receptor beta (RORb), RORB (gene 6096) (Q92753 whole entry, looked up, the tested form may be a part): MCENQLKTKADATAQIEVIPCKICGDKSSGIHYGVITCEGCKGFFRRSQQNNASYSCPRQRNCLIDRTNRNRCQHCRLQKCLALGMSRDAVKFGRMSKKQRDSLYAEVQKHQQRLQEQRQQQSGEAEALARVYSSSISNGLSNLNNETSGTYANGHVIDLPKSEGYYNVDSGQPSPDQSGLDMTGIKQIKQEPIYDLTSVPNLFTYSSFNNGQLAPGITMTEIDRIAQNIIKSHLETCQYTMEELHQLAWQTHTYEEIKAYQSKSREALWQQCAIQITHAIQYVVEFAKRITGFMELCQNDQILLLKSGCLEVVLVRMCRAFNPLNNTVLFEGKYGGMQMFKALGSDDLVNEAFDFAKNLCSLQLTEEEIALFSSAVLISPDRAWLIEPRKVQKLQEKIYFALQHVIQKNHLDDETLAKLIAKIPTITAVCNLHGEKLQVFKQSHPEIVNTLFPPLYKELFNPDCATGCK
Sequence of human Retinoic Acid Receptor gamma (RARg), RARG (gene 5916) (P13631 whole entry, looked up, the tested form may be a part): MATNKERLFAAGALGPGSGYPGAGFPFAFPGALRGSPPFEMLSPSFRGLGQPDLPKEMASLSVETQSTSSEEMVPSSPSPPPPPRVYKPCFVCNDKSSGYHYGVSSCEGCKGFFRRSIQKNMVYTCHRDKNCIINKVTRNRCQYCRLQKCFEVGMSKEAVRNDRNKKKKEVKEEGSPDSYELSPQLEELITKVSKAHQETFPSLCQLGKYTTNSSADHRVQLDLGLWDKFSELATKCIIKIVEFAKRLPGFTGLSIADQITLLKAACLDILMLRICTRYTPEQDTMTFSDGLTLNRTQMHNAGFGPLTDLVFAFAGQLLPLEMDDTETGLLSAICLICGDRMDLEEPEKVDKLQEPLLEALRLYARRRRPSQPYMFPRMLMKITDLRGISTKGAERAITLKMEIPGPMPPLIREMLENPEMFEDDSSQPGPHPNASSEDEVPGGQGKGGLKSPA
Sequence of Peroxisome proliferator-activated receptor gamma (Homo sapiens) (P37231 whole entry, looked up, the tested form may be a part): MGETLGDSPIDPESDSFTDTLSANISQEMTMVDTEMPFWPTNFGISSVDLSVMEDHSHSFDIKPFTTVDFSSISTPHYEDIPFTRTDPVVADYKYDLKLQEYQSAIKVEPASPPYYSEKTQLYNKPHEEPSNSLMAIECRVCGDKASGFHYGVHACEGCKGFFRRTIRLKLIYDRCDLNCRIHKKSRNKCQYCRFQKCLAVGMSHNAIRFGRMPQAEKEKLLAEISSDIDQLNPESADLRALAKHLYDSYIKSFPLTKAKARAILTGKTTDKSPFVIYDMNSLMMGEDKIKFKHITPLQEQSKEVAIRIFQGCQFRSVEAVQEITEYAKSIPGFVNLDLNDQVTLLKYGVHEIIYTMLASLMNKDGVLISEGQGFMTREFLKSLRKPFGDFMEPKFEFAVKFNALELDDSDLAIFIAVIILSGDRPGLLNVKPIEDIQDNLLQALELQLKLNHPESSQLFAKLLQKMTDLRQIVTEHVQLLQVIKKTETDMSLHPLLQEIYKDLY
Sequence of human Retinoic Acid Receptor beta (RARb), RARB (gene 5915) (P10826 whole entry, looked up, the tested form may be a part): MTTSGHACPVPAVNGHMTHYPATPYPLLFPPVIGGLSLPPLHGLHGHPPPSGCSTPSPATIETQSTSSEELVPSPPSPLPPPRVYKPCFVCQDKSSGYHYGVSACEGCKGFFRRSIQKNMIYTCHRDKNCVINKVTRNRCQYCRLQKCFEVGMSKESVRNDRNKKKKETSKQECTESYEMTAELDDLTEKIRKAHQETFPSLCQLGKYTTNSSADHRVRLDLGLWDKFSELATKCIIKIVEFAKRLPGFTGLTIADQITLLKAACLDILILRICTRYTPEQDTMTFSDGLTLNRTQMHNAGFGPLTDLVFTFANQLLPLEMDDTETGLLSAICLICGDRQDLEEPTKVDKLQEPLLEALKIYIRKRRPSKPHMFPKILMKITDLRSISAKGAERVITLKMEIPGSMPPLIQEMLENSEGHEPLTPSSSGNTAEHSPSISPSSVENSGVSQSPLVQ
Sequence of Nuclear receptor subfamily 1 group I member 2 (Homo sapiens) (O75469 whole entry, looked up, the tested form may be a part): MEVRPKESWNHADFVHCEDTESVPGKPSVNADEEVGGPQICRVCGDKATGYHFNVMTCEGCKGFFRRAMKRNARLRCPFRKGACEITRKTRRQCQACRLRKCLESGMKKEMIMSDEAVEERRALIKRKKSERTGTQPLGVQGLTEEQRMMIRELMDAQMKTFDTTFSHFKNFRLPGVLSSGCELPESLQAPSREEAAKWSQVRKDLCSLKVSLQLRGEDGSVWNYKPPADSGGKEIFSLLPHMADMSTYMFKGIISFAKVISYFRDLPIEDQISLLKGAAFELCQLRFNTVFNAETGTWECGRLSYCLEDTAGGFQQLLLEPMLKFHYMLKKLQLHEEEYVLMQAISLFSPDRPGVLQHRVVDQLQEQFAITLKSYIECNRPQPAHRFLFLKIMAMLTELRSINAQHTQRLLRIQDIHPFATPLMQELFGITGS
Sequence of human Peroxisome Proliferator-activated Receptor alpha (PPARa), PPARA (gene 5465) (Q07869 whole entry, looked up, the tested form may be a part): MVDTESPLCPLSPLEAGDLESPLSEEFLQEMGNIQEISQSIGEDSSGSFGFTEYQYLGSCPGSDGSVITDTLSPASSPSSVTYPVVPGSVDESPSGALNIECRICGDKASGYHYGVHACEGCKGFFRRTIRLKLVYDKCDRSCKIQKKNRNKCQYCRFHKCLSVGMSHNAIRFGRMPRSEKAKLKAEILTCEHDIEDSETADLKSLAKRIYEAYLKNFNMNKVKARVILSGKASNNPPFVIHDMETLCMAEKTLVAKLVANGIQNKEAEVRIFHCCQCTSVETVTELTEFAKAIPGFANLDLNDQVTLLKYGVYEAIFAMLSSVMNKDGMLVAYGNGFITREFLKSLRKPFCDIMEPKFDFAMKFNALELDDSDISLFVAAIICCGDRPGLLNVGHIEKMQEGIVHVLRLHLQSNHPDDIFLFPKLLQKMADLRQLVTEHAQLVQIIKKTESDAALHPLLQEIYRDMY

CCCCOCC
inactive: [1] | [2] | [3] | [4] | [5] | [6] | [7] | [8] | [9]

CCCCCCOC(=O)C(C)C
inactive: [1] | [2] | [3] | [10] | [11] | [7] | [9]

Clc1ccc(C(c2ccccc2Cl)C(Cl)Cl)cc1 (stereo not given)
active: [2] 100 µM | [3] 52 µM | [12] 1.92 µM
inactive: [1] | [10] | [11] | [5] | [7]

CCOc1ccccc1O
inactive: [1] | [2] | [3] | [10] | [6] | [7] | [12] | [8]

CCCCCCC(C)Nc1ccc(Nc2ccccc2)cc1 (stereo not given)
active: [3] 24.1 µM | [7] 11.7 µM | [12] 1.53 µM
inactive: [1] | [2] | [4] | [5]

O=P(O)(O)O
inactive: [1] | [2] | [3] | [4] | [8] | [9]

Cc1c(Cl)cccc1[N+](=O)[O-]
inactive: [1] | [2] | [3] | [4] | [5] | [12] | [9]

CCCN(CCC)S(=O)(=O)c1ccc(C(=O)O)cc1
active: [12] 18.7 µM
inactive: [1] | [2] | [3] | [10] | [11] | [7] | [8] | [9]

CC(CN=Cc1ccccc1O)N=Cc1ccccc1O (stereo not given)
active: [2] 63.6 µM | [3] 69.5 µM | [19] 3.97 µM | [7] 72.2 µM
inactive: [1] | [10] | [13] | [14] | [15] | [16] | [11] | [17] | [18] | [19]

CCc1ccc(O)cc1
inactive: [1] | [2] | [3] | [10] | [11] | [5] | [18] | [7] | [8]

CC(C)Nc1nc(N)nc(Cl)n1
inactive: [1] | [2] | [3] | [10] | [5] | [7] | [12]

C1CCOC1
inactive: [1] | [2] | [3] | [4] | [5] | [6] | [7] | [12] | [20] | [8]

c1ccc2cc(Nc3ccc(Nc4ccc5ccccc5c4)cc3)ccc2c1
active: [13] 13.9 µM
not listed: [4] | [6] | [9] | [10] | [18] | [20]
inactive: all other assays above

CC(C)(N=C=O)c1cccc(C(C)(C)N=C=O)c1
inactive: [1] | [2] | [13] | [14] | [15] | [16] | [5] | [17] | [19] | [8]
active: [3] 13 µM | [12] 11.3 µM

C=C(C)[C@@H]1CC=C(C)C(=O)C1
inactive: [1] | [2] | [4] | [11] | [7] | [12] | [9]
active: [3] 45.4 µM

C=CC(C)C#N (stereo not given)
inactive: [1] | [2] | [3] | [10] | [5] | [18] | [6] | [7] | [12] | [20] | [9]

CCCCCCCCCCCCCC(=O)OCC(O)CO (stereo not given)
inactive: [1] | [2] | [10] | [11] | [5] | [18] | [6] | [12] | [20] | [9]
active: [3] 112 µM

C=Cc1ccc(C(C)(C)C)cc1
inactive: [1] | [2] | [3] | [4] | [5] | [12] | [9]

N#Cc1ccc(CC(=O)c2cccc(C(F)(F)F)c2)cc1
inactive: [2] | [10] | [11] | [5] | [20]
active: [1] 158 µM | [3] 13.5 µM | [7] 31.4 µM | [12] 5.99 µM

CC(C)CCCCCCc1ccc(OCCOCCO)cc1
active: [6] 10.2 µM
inactive: [1] | [2] | [3] | [4] | [18] | [12] | [20]

CC1(C)CCC[C@]2(C)[C@H]3CCO[C@]3(C)CC[C@@H]12
active: [3] 155 µM | [13] 32 µM and 30.7 µM | [14] 32.9 µM | [16] 33.2 µM and 35 µM | [17] 31.2 µM and 38.9 µM | [19] 32.6 µM and 33.6 µM | [12] 32.6 µM
inactive: [1] | [2] | [14] | [15] | [5] | [7] | [20] | [8]

CS(C)=O
inactive: [1] | [2] | [3] | [4] | [6] | [12] | [20] | [8] | [9]

From PubChem BioAssay (EPA / NIEHS)
